Among the test systems are HCT-15 colon; HT29 colon; SNB-75 CNS; SNB-19 CNS; U251 CNS; PC-3 prostate; SK-MEL-5 melanoma; UACC-62 melanoma; LOX IMVI melanoma; SK-MEL-28 melanoma; EKVX NSCLC; SN12C renal; UO-31 renal; TK-10 renal; ACHN renal; CAKI-1 renal; CCRF-CEM leukemia; MOLT-4 leukemia; A498 renal; SK-MEL-2 melanoma.
What all share (test): NCI-60 one-dose screen, 48 h (100 = growth as untreated, 0 = no growth, -100 = all killed)
Conditions in all cases: 10 µM unless noted

This is part of a sample that, as a whole, favours compounds with a hit. Of some 83,000 tested, about 20% had one in any assay.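 Single-concentration screen, 48 h exposure, 96-well plates. Endpoint: percent growth. Below 10 = active.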 A number with no mark means an inactive call. Calls of active or inactive are those of the source.

Take `O=c1[nH]nc(-c2ccccc2)c2sc3ncc(-c4ccc(Br)cc4)n3c12`: the growth with HCT-15 colon is 94.5%; with HT29 colon it was 9.13% (active); in the test with SNB-75 CNS it was 19.7%; in the test with SNB-19 CNS, 44.7%; in the test with U251 CNS, 38.9%; in the test with PC-3 prostate, 50.2%. The growth in the test on SK-MEL-5 melanoma was 78.9%; in the test with UACC-62 melanoma, 47.5%; in the test with LOX IMVI melanoma, 36.9%; in the test with SK-MEL-28 melanoma it was 57.6%; in the test on EKVX NSCLC, 67.3%; with SN12C renal, 46.1%. The growth with UO-31 renal is 73.3%; with TK-10 renal, 109%; with ACHN renal it was 75.7%; in the test with CAKI-1 renal, 56.1%; with CCRF-CEM leukemia it was 22.4%; in the test with MOLT-4 leukemia it was 41.7%.
In the case of `N#CC1=C(/N=C/c2ccccc2)Oc2c(ccc3ccccc23)C1c1ccc([N+](=O)[O-])cc1` (stereo not given), the growth was 91.4% in the test on HCT-15 colon; 102% with HT29 colon; 60.4% with SNB-75 CNS; 94.9% in the test on SNB-19 CNS; 97.4% in the test with U251 CNS; 78.7% with PC-3 prostate. Moreover, the growth was 86.9% in the test on SK-MEL-5 melanoma; 87.2% in the test with UACC-62 melanoma; 90.4% in the test on LOX IMVI melanoma; 118% with SK-MEL-28 melanoma; 70.7% with EKVX NSCLC; 93.5% in the test with SN12C renal. In addition, the growth in the test on UO-31 renal was 59.5%; with TK-10 renal it was 166%; in the test on ACHN renal, 87.9%; in the test on CAKI-1 renal, 70.1%; with CCRF-CEM leukemia, 94.5%; with MOLT-4 leukemia it was 94.4%.
For the compound `COc1cc2c(c(O)c1Cl)C(=O)c1c(O)cc(C[C@H](C)O)cc1[C@H]2[C@H]1c2cc(C[C@H](C)O)cc(O)c2C(=O)c2c1cc(OC)c(Cl)c2O`, the growth with HCT-15 colon was 8.82% (active); with HT29 colon it was 9.65% (active); in the test on SNB-75 CNS, -3.83% (active); with SNB-19 CNS it was 18%; in the test with U251 CNS it was 8.26% (active); in the test on PC-3 prostate, 16.7%. For the same compound, the growth was -65.7% (active) in the test with SK-MEL-5 melanoma; 0.814% (active) with UACC-62 melanoma; 7.32% (active) with LOX IMVI melanoma; 38.2% in the test on SK-MEL-28 melanoma; 13.5% with EKVX NSCLC; 8.13% (active) with SN12C renal. Further, the growth in the test with UO-31 renal was 2.84% (active); in the test with TK-10 renal, 31.8%; in the test with ACHN renal it was -5.77% (active); in the test on CAKI-1 renal, 8.67% (active); in the test on CCRF-CEM leukemia, 18.6%; in the test on MOLT-4 leukemia it was 14.9%.
On to `CC(C)N1C(=O)/C(=C2\SC(=S)N(C(C)C)C2=O)SC1=S`, for which the growth is 98.5% in the test on HCT-15 colon; 96.8% in the test on HT29 colon; 62.3% in the test on SNB-75 CNS; 92.6% with SNB-19 CNS; 90.8% in the test on U251 CNS; 89.3% in the test with PC-3 prostate. The growth is 97.9% in the test with SK-MEL-5 melanoma; 91.7% in the test on UACC-62 melanoma; 90% in the test on LOX IMVI melanoma; 97.8% with SK-MEL-28 melanoma; 82.9% with EKVX NSCLC; 93.1% in the test on SN12C renal. Moreover, the growth in the test on UO-31 renal was 78.6%; in the test on TK-10 renal it was 88.2%; in the test on ACHN renal it was 100%; in the test on CAKI-1 renal, 93.7%; in the test with A498 renal, 84.2%; in the test with CCRF-CEM leukemia it was 87.8%. Besides, the growth in the test with MOLT-4 leukemia is 101%.
With `COc1ccc(C(=O)c2cc(C)c(OC)c(C)c2)c(OC)c1OC(=O)C(Cl)Cl`, the growth with HCT-15 colon is 3.34% (active); in the test with HT29 colon, 22.4%; in the test with SNB-75 CNS, 56.3%; in the test on SNB-19 CNS, 22.2%; with U251 CNS, 13.5%; with PC-3 prostate, 19.1%. Also, the growth was -20.8% (active) in the test on SK-MEL-5 melanoma; 29.3% with UACC-62 melanoma; 20.3% in the test on LOX IMVI melanoma; 53.3% with SK-MEL-28 melanoma; 58.4% in the test with EKVX NSCLC; 30.1% in the test with SN12C renal. Further, the growth in the test with UO-31 renal was 35.3%; in the test on TK-10 renal, 50.9%; in the test with ACHN renal it was 18.3%; with CAKI-1 renal, 39.8%; in the test with CCRF-CEM leukemia, 11.1%; in the test on MOLT-4 leukemia, 20.7%.
Turning to `O=C(/C=C(O)/C=C/c1ccc(SC(F)(F)F)cc1)/C=C/c1ccc(SC(F)(F)F)cc1`, the growth in the test with HCT-15 colon is 88.5%; in the test on HT29 colon it was 83.2%; with SNB-75 CNS, 115%; with SNB-19 CNS, 90.3%; with U251 CNS it was 66.5%; in the test on PC-3 prostate, 81%. The growth with SK-MEL-5 melanoma is 91.4%; in the test on LOX IMVI melanoma it was 72%; in the test on SK-MEL-28 melanoma it was 100%; in the test on SK-MEL-2 melanoma it was 101%; with EKVX NSCLC it was 111%; in the test on SN12C renal, 94.2%. Moreover, the growth with UO-31 renal was 73.1%; in the test with TK-10 renal, 101%; in the test on ACHN renal, 102%; with CAKI-1 renal, 96%; with CCRF-CEM leukemia it was 60.7%; with MOLT-4 leukemia it was 76.1%.
Turning to `Fc1ccc(-c2cn3c(nc4ccccc43)c(-c3ccccc3)n2)cc1`, the growth with HCT-15 colon was 94%; in the test with HT29 colon it was 78.4%; in the test with SNB-75 CNS, 68.9%; in the test on SNB-19 CNS, 103%; in the test on U251 CNS, 91.5%; in the test with PC-3 prostate, 85%. The growth in the test with SK-MEL-5 melanoma was 88.6%; in the test with LOX IMVI melanoma, 106%; in the test on SK-MEL-28 melanoma, 185%; in the test with SK-MEL-2 melanoma, 109%; in the test with EKVX NSCLC, 108%; with SN12C renal, 89.2%. The growth was 80.4% with UO-31 renal; 113% with TK-10 renal; 92.7% in the test on ACHN renal; 84.9% in the test on CAKI-1 renal; 111% in the test with A498 renal; 92.4% with MOLT-4 leukemia.
For `COc1cc2cc(CN3CCN(c4nccc(-c5ccc6ccccc6c5)n4)CC3)c(=O)[nH]c2cc1OC`, the growth is 21.2% with HCT-15 colon; 69% in the test with HT29 colon; 104% in the test with SNB-75 CNS; 76.7% with SNB-19 CNS; 22.9% with U251 CNS; 60.7% in the test with PC-3 prostate. The growth in the test with SK-MEL-5 melanoma was 85.4%; in the test on UACC-62 melanoma it was 95.1%; with LOX IMVI melanoma it was 90.2%; in the test with SK-MEL-28 melanoma, 102%; in the test on EKVX NSCLC, 94.5%; with SN12C renal it was 51.7%. For the same compound, the growth was 74.9% with UO-31 renal; 91% with TK-10 renal; 75.7% in the test on ACHN renal; 99.5% with CAKI-1 renal; 49.1% in the test on CCRF-CEM leukemia; 54.1% in the test on MOLT-4 leukemia.

(Values after PubChem BioAssay (NCI).)
